Screens: PubChem BioAssay, several laboratories
Sampled rows, rich in hits. Any-hit rate of the full collection: about 6.9%.
Mdm2 MdmX PPI – human Mdm2/MdmX binding inhibition; O15151+Q00987; SaOS-2 split-luciferase Mdm2/MdmX complementation, luminescence; inhibition, % at 8 µM; 330,000 tested, 3% active;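 active means inhibition of at least 50% at 8 µM in the primary screen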
Target sequence (O15151 whole entry, looked up): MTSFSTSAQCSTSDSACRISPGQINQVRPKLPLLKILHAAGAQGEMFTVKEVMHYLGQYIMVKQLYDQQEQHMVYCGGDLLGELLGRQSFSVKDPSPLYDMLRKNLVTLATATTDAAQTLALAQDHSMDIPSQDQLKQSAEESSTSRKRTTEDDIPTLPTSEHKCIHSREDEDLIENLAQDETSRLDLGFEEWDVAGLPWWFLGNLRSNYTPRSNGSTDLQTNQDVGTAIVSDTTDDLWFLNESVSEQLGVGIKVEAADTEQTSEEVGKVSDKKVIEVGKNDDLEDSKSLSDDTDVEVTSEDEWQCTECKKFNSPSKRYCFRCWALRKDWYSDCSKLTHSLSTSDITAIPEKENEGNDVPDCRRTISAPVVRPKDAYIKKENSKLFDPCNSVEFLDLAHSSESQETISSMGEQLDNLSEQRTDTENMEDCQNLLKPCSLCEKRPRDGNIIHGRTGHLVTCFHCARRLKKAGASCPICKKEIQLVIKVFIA
Target sequence (Q00987 whole entry, looked up): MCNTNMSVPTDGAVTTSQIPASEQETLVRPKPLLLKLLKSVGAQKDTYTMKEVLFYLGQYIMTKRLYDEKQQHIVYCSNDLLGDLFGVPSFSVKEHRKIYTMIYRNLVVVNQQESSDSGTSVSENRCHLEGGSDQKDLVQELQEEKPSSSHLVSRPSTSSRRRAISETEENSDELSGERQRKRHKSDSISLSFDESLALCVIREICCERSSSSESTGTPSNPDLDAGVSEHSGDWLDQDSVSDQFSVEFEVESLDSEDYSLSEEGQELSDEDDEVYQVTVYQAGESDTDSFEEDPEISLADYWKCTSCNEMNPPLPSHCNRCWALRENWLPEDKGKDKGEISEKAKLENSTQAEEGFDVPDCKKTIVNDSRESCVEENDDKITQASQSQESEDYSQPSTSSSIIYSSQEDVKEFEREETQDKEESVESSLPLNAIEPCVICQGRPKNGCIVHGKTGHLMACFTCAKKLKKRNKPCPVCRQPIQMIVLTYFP
GRIN3A LBD mod – modulates the human NR3A ligand-binding domain; NR3A LBD differential scanning fluorimetry, Tm shift; 0% = protein alone, 100% = glycine-bound protein; 340,000 tested, 2.5% active; Tm shift relative to glycine control, % at 25 µM; AID 1259313;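 active means melting temperature shift of at least 10% of the positive control shift, at one fixed dose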
SKKanGAS inh – SKKanGAS growth inhibition; S. pyogenes SKKanGAS, kanamycin growth, BacTiter-Glo, 6 h; inhibition, % at 7.5 µM; 300,000 tested, 1.3% active; AID 1662;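 active means mean replicate score, as percent of positive control median, at least 50; inconclusive means mean below 50 but one replicate at or above 50; inactive means mean and every replicate below 50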;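 further: strain carries kanamycin resistance gene driven by streptokinase promoter and grows in 40 µg/ml kanamycin; loss of luminescence reflects streptokinase promoter inhibition or plain growth inhibition; 0% = median of DMSO wells and 100% = positive control at its reference dose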
CSC inhib – cancer stem cell inhibition; cancer stem cell-like cells viability, luminescence; inhibition, % at 7.5 µM; 300,000 tested, 1.1% active; in the data active means inhibition above about 75%; inconclusive means no clear call, values can overlap the other calls; tested in HMLE shEcad cells
Beta cell apopt – blocks beta cell apoptosis. INS-1E cytokine-induced death, ATP luminescence, 48 h; percent of positive-control rescue, neutral wells zero. protection from apoptosis, % (test concentration not listed). 300,000 tested, 0.8% active. AID 435005;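 active means Every replicate reaches about 75%, or at least half do and their mean reaches it too, limit read from the data; inconclusive means At least half of replicates reach the limit but their mean does not; inactive means Under half of replicates reach the limit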;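 further: 0% = cytokine-treated negative control wells and 100% = positive control rescue; higher means more ATP so stronger rescue from cytokine killing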
MPTP block – blocks calcium-induced mitochondrial swelling. 360,000 tested, 1.4% active. inhibition, % at 10 µM. isolated mouse mitochondria, Ca2+ swelling absorbance, 30 min. AID 602449;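 active means inhibition of 50% or more, scaled per plate between neutral and stimulator controls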;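 further: 0% = DMSO wells given calcium and 100% = 1 mM EGTA wells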
Rh123 counter – membrane potential counter-screen of mitochondrial pore inhibitors; isolated mitochondria, Rhodamine 123 fluorescence; AID 624504; shares compounds with MPTP block; inhibition, % at 10 µM; 5,000 tested, 78% active; in the data active means inhibition above about 22%;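 further: 0% = DMSO vehicle and 100% = positive control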
MPTP abs DR – MPTP inhibition, dose response swelling confirmation. shares compounds with MPTP block. isolated mitochondria swelling, absorbance. IC50, µM. 780 tested, 58% active; in the data active means IC50 below about 20 µM
MPTP counter DR – counter-screen for mitochondrial permeability transition pore inhibitors, dose response; 780 tested, 49% active; isolated mitochondria counterscreen, fluorescence read-out; IC50, µM; shares compounds with MPTP block; in the data active means IC50 below about 80 µM
An asterisk follows results filed as active; i = inactive; ? = inconclusive; · = no result shown.

SMILES	Mdm2 MdmX PPI	GRIN3A LBD mod	SKKanGAS inh	CSC inhib	Beta cell apopt	MPTP block	Rh123 counter	others
COc1ccc(CNC2CCCc3ccccc32)cc1OC (centres undefined)	-3.0	-3.8	-2.3	-1.5	-3.5	61.1*	-0.4	MPTP abs DR=i;MPTP counter DR=69.5*
Cc1[nH]n(-c2ccccc2)c(=O)c1C(c1ccc(O)c([N+](=O)[O-])c1)c1c(C)[nH]n(-c2ccccc2)c1=O	14.1	3.8	3.9	-23.1	-5.5	90.8*	73.7*
CN(C)S(=O)(=O)c1cccc(NC(=O)CSc2ncnc3ccccc23)c1	14.6	-0.9	-7.3	6.0	-2.6	84.2*	66.4*
CC(=O)N1CCN(C(=O)c2cccc(S(=O)(=O)N3c4ccccc4CC3C)c2)CC1 (centres undefined)	9.0	-0.5	·	3.6	-6.5	0.7	·
CC(OC(=O)C1=COCCO1)C(=O)Nc1ncc(Cl)cc1Cl (centres undefined)	-7.0	-0.8	·	·	·	-1.0	·
O=C1/C(=C\c2ccc(O)cc2)SC(=S)N1/N=C/c1ccc(O)cc1	-0.4	18.8*	11.6	6.0	2.5	95.6*	78.2*
CCC(=NNc1ccc([N+](=O)[O-])cc1[N+](=O)[O-])c1ccccc1	·	·	·	·	·	2.8	·
CCC(C)(C)NC(=S)Nc1ccc(-c2nc3ccc(C)cc3s2)cc1	-295.3	30.7*	-0.8	26.2	7.9	84.8*	34.4*
COCc1cc(C)nc(OCC(=O)N/N=C/c2cc(C)n(-c3c(C)cccc3C)c2C)c1C#N	33.6	-0.1	2.4	-16.9	2.4	55.5*	0.5	MPTP abs DR=7.89*;MPTP counter DR=>80
Clc1cccc(Cl)c1/C=C/c1nc2ccccc2[nH]1	-171.9	3.5	2.2	-1.6	12.9	95.3*	81.9*
O=C(Nc1ccc([N+](=O)[O-])cc1)Nc1ccc(N2CCOCC2)c2nonc12	49.7	18.1*	9.4	-4.0	3.4	95.8*	58.5*
Cc1ccc(NS(=O)(=O)c2ccc(Br)cc2)nc1	2.9	-0.2	-7.9	-2.2	-9.2	0.1	·
Cc1n[nH]c(=O)nc1Nc1ccc(O)cc1	-6.9	-0.7	-0.7	-6.5	4.0	-1.8	·
N#C/C(=C(/O)COc1ccc(Cl)cc1)c1nc2ccccc2s1	29.6	7.4	89.9*	98.9*	13.0	107.1*	90.3*
CC1CCCN(S(=O)(=O)c2ccc(C(=O)Nc3ccccc3-c3nc4ccccc4[nH]3)cc2)C1 (centres undefined)	38.6	34.5*	10.9	18.6	15.3	90.5*	2.8	MPTP abs DR=7.15*;MPTP counter DR=4.25*
CCn1c(-c2ccc(C(C)(C)C)cc2)n[nH]c1=S	2.6	1.0	9.0	0.3	-2.0	69.4*	15.9	MPTP abs DR=17.6*;MPTP counter DR=26.3*
COc1ccc(NC(=O)CSCc2cc(=O)n3nc(C4CC4)sc3n2)cc1	13.8	-1.6	-3.0	-5.2	-1.8	-2.5	·
CC(C)(C)OC(=O)NNC(=O)Nc1ccccc1C(F)(F)F	8.4	0.3	-0.4	7.9	4.9	0.1	·
O=C(CSc1ccc(F)cc1)Nc1ccccc1Br	-7.2	-1.6	0.0	-4.4	-5.1	-0.5	·
Cc1nc2c(OCc3ccc(C(F)(F)F)cc3)cccn2c1N(C)CC1CC1	·	·	·	·	·	81.0*	106.6*
COc1ccc(NC(=O)Cc2ccc(C)cc2)c([N+](=O)[O-])c1	·	-1.6	-6.2	-7.4	-2.9	0.8	·
CCC(C)(C)C(=O)Nc1ccc(OC)cc1[N+](=O)[O-]	-5.1	0.9	-2.6	8.8	-4.8	-1.1	·
c1cncc(Cc2cc3ccccc3[nH]2)c1	14.9	-1.5	-7.4	15.8	-0.5	-0.3	·
Cc1ccc2nc(Nc3ccc(Cl)cc3)c3nncn3c2c1	44.6	-0.5	4.3	10.9	-7.6	0.8	·
CCOC(=O)c1cccc(OCC(O)CNCCOc2ccccc2F)c1 (centres undefined)	-27.0	-3.3	-0.3	-0.8	-13.3	74.0*	-12.4	MPTP abs DR=8.88*;MPTP counter DR=>80
SMILES	Mdm2 MdmX PPI	GRIN3A LBD mod	SKKanGAS inh	CSC inhib	Beta cell apopt	MPTP block	Rh123 counter	others
CC(C)C(=O)NCCc1c[nH]c2ccccc12	-4.5	5.0	0.6	-1.3	0.9	0.8	·
CCCCCc1ccc(S(=O)(=O)NCCc2ccncc2)cc1	2.2	-7.0	-22.3	7.3	7.5	63.3*	82.8*
CCCOc1ccc(C(C(=O)OCCN(CC)CC)c2ccccc2)cc1 (centres undefined)	21.1	-0.6	0.6	-11.6	1.9	82.4*	-0.6	MPTP abs DR=i;MPTP counter DR=73.2*
CCCCCc1c(-c2ccccc2OC)ncn1CCc1ccccc1OC	·	·	·	·	·	81.4*	113.0*
COc1ccc(Cl)cc1NC(=O)NC1CCCCC1	6.9	-31.4	-1.1	3.9	-0.2	0.9	·
COC(=O)Cn1c(=NC(=O)c2ccc(S(=O)(=O)N3CCc4ccccc4C3)cc2)sc2cc(OC)ccc21	3.8	-0.6	2.2	·	-5.1	-1.1	·
CN(C)C(=O)c1cc(C(=O)c2ccc(F)cc2C(F)(F)F)c[nH]1	-4.9	-1.0	-4.1	7.6	4.5	-0.3	·
COc1ccc2cc3cc(C(=O)Nc4cc(OC)c(OC)c(OC)c4)oc3nc2c1	38.7	0.2	-7.9	10.1	2.6	-0.4	·
CC1(C(=O)NS(=O)(=O)c2ccccc2Cl)CCN1C(=O)C1(c2ccc(Cl)cc2)CCC1 (centres undefined)	·	·	·	·	·	-0.2	·
COC(=O)c1ccc(CNCC(O)COc2ccc(-c3ccccc3)cc2)cc1 (centres undefined)	6.5	-3.1	4.3	3.0	1.9	89.4*	-3.8	MPTP abs DR=8.75*;MPTP counter DR=>80
CC(=O)Nc1nc(COc2ccccc2)cs1	-10.1	-0.1	-4.2	-1.0	-2.6	-2.0	·
Cc1cccc(-c2nc(CSCC(=O)N3CCN(c4ccccn4)CC3)c(C)o2)c1	12.2	0.2	-14.1	17.0	-2.3	77.7*	62.9*
Clc1ccc(/C=C/c2nc3ccccc3[nH]2)cc1	-76.7	12.9*	16.7	76.0*	31.0	80.1*	84.7*
CCSc1nnc(NC(=O)CSc2nc(CC)nc3c2c(=O)n(C)c(=O)n3C)s1	22.2	14.1*	-10.0	-2.4	-2.9	66.2*	19.4	MPTP abs DR=i;MPTP counter DR=>80
N#Cc1c(-c2ccc(Cl)cc2)n(O)c2ccccc12	·	23.2*	·	·	·	95.6*	99.6*
Cc1ccc(NC(=O)C(C)N=C2NS(=O)(=O)c3ccccc32)cc1F (centres undefined)	-15.4	8.4	5.5	-8.5	-1.0	87.3*	87.5*
COc1cccc(NC(=O)CCC2CCN(C(=O)c3ccc(C(C)=O)s3)CC2)c1	16.6	0.9	-1.6	-8.2	-5.1	-0.7	·
O=C(NNc1nc2ccc(F)cc2s1)c1cccc(F)c1	37.3	-11.4	3.6	62.6	48.5	92.2*	75.6*
Cc1cc(NC(=O)Nc2cccc(C(F)(F)F)c2)n(C)n1	6.9	-1.1	-0.3	-15.8	-0.7	72.5*	77.0*
Cc1cc2c(NC(=O)Nc3ccccc3)cccc2nn1	-2.1	-0.2	-2.8	-1.1	3.7	9.9	·
